Bioassay records deposited in PubChem BioAssay by several laboratories.
Sa ugtP lethal: growth inhibition of S. aureus ugtP deletion strain; growth inhibition, % (no concentration beside the values); S. aureus RN4220 ugtP deletion, OD600 growth, 16 h; 330,000 tested, 0.54% active; in the data active means growth inhibition above about 68%;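 further: plate controls were untreated wells for no effect and antibiotic for full effect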
Mtb hypoxia inh: Mtb hypoxia fluorescent reporter inhibition; M. tuberculosis hypoxia-regulated fluorescent reporter, fluorescence; fluorescence inhibition, % (concentration not given with the values); 300,000 tested, 0.1% active; AID 1159583; in the data active means fluorescence inhibition mostly above about 23%, no sharp cut-off; inactive means mostly below about 17%
SSB-PriA inh: K. pneumoniae PriA-SSBct interaction inhibition | AlphaScreen SSBct-PriA binding, biotinylated peptide | AID 1272365 | inhibition, % at 33 µM | 430,000 tested, 0.6% active; in the data active means inhibition mostly above about 37%, no sharp cut-off; inactive means mostly below about 20%;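 further: plate controls were negative control peptide for no effect and reference peptide for full effect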
PfHsp40 rescue: compounds rescuing yeast from Plasmodium falciparum HSP40 toxicity. S. cerevisiae expressing PfHsp40, growth rescue, ATP luminescence. 340,000 tested, 0.68% active. growth rescue, % at 12.5 µM; in the data active means growth rescue above about 28%, passing the limit was not always enough; inconclusive means no clear call, values can overlap the other calls;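 further: yeast W303a lacking pdr1 and pdr3 grown in galactose medium; growth measured after three days at 30 °C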
RN4220 kill: S. aureus RN4220 growth inhibition | OD600, 16 h | 330,000 tested, 0.33% active | AID 1259311 | inhibition, % (test concentration not listed); in the data active means inhibition above about 85%;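 further: plate controls were untreated cells for no effect and reference antibiotic for full effect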
VHR inh abs: blocks human VHR1 dual specificity phosphatase; P51452; recombinant VHR phosphatase, pNPP absorbance; inhibition, % at 13.3 µM; 290,000 tested, 0.52% active; AID 1654; in the data active means inhibition above about 50%
Target sequence (P51452 whole entry, looked up): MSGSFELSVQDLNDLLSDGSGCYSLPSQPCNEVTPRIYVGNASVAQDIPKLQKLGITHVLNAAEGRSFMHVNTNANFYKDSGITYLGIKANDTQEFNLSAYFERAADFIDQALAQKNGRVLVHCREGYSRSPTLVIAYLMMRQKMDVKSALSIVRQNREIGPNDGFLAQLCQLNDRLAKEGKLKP
Active calls of the source: *; i = inactive; ? = inconclusive; nt = no result given. Rows were chosen to be rich in hits. Some 1.8% of all compounds tested hit in one or more screens of this group.

SMILES	Sa ugtP lethal	Mtb hypoxia inh	SSB-PriA inh	PfHsp40 rescue	RN4220 kill	VHR inh abs
CCN(CC)CCN(Cc1cc2cc3c(cc2[nH]c1=O)OCO3)C(=S)NCCCN(C)C	5	8	7	13	5	52*
Cc1nc2ccccc2n1N=Cc1ccc([N+](=O)[O-])o1	100*	nt	-6	nt	101*	nt
COC(=O)N1CCC(CNC(=O)c2cc3cccc(OC)c3o2)CC1	nt	nt	-5	nt	nt	nt
O=C(CCN1C(=O)C2C3C=CC(C4CC34)C2C1=O)Oc1cccc2cccnc12 (configuration not stated)	98*	-2	7	0	100*	17
O=C(CSc1ncc(-c2ccc(F)cc2)n1Cc1ccco1)Nc1ccc2c(c1)OCO2	17	6	30	?	-2	-3
CC(C)Sc1cc(N2CCOCC2)nc(-c2ccc(Cl)cc2)n1	2	14	-16	-1	6	32
COc1ccccc1/C=C(/CC(=O)NCc1ccc(F)cc1)c1nc2ccccc2s1	10	9	-22	1	-2	2
O=C(NCCN1CCn2cc(OCc3ccccc3)c(=O)cc2C1=O)c1ccc(=O)[nH]c1	nt	nt	-18	nt	nt	nt
CCC(C)C1CN(C(C)CN2CCCC2CN2C(N)=NCC2Cc2ccccc2)C(=N)N1CCc1ccc(Cl)c(Cl)c1 (configuration not stated)	98*	nt	nt	nt	100*	nt
CC1CCC(C(C)C)C(OC(=O)Cn2c(-c3ccc(Cl)cc3)[n+](C)c3ccccc32)C1 (configuration not stated)	100*	nt	-1	0	100*	6
Cc1cnc(C(=O)Nc2nc(-c3ccccn3)cs2)cn1	nt	nt	120*	nt	nt	nt
CCC(C(=O)NCCn1ncccc1=O)c1ccccc1 (configuration not stated)	nt	nt	-12	nt	nt	nt
Cc1ccc(-n2c(CNCc3ccc(F)cc3)nc3ccccc3c2=O)cc1	2	-4	4	55*	1	19
c1cnc2c(c1)ccc1cccnc12	-5	nt	102*	57*	2	2
CC(=O)Nc1ccc(NC(=O)CCc2nc3ccccc3c(=O)[nH]2)cc1	12	1	6	-1	0	17
Cc1nc(-c2cccs2)sc1C(=O)Nc1ccc(-c2cn3ccsc3n2)cc1	nt	nt	4	nt	nt	nt
O=C(Nc1nc(CCC(=O)N2CCN(C(=O)c3ccco3)CC2)cs1)NC1CCCCC1	nt	nt	-7	nt	nt	nt
CCCOc1ccc2oc(=O)c3c(c2c1)CCCN3C(=O)CN1CCN(c2ncccn2)CC1	-5	nt	-9	1	-3	56*
COc1cc(NCCCCCCN)c2ncccc2c1OC	-5	16	28	1	5	nt
CCc1ccc(NC(=O)CSc2ncc(S(=O)(=O)c3ccc(C)cc3C)c(=O)[nH]2)cc1	nt	nt	69*	nt	nt	nt
O=C(Nc1ccc2c(c1)CN(C(=O)c1cccs1)CC2)C1CCCC1	nt	nt	3	nt	nt	nt
O=C(NCCn1ccnc1-c1ncccn1)c1ccc2c(c1)OCO2	nt	nt	93*	nt	nt	nt
COc1ccc(Nc2ccc([N+](=O)[O-])cc2[N+](=O)[O-])cc1	1	8	43*	1	12	8
O=C(NCC#CCOc1cccc(C(F)(F)F)c1)c1ccno1	nt	nt	-22	nt	nt	nt
O=C(Oc1ccc(N(C(=O)c2ccncc2)S(=O)(=O)c2ccc(F)cc2)cc1)c1ccncc1	-3	5	-19	5	3	11
SMILES	Sa ugtP lethal	Mtb hypoxia inh	SSB-PriA inh	PfHsp40 rescue	RN4220 kill	VHR inh abs
COCCNC(=O)COc1ccc(C)cc1	nt	nt	-16	nt	nt	nt
Cc1ccc(C(=O)C2CCN(C(=S)NCCCOC(C)C)CC2)cc1	6	4	-3	0	4	20
C=CCOc1nc2c(c(=O)n(C)c(=O)n2C)n1Cc1ccc(Cl)cc1	-12	19	-11	0	1	55*
Clc1nc2ccccc2nc1-c1ccccc1	-1	14	-17	0	9	-12
Cc1cccc(NC(=O)C2Cc3ccccc3OC2=NO)c1 (configuration not stated)	2	8	-11	nt	3	nt
Cc1ccc2sc(-c3ccc(NC(=O)CCN4C(=O)c5ccccc5C4=O)cc3)nc2c1	6	13	nt	nt	4	54*
Cc1c(Cl)ccc2sc(NCCCn3ccnc3)nc12	nt	nt	-1	nt	nt	nt
COc1cc(C=NNC(=O)c2ccc3c(c2)OCCO3)cc(Cl)c1O	8	0	2	nt	4	nt
COc1ccc(-n2nnnc2CNC(=O)C(=O)c2c[nH]c3ccccc23)cc1	0	2	6	1	1	nt
CCCCNS(=O)(=O)c1ccc2nc(SCC(=O)Nc3ccccc3)[nH]c2c1	-15	-4	-11	-1	-2	-4
O=c1[nH]c(CN2CCN(S(=O)(=O)/C=C/c3ccccc3)CC2)nc2ccccc12	-1	-9	-4	1	-2	41
O=C(NCc1cccnc1)c1c(O)c2cccc3c2n(c1=O)CCC3	8	7	-11	60*	6	10
Cc1ccc(NS(=O)(=O)c2ccc(NC(=O)C(C)Sc3ccc(Cl)cc3)cc2)c(C)c1 (configuration not stated)	-27	4	-4	93*	-10	14
CS(=O)(=O)N1CCN(c2ccc([N+](=O)[O-])c(N3CCCC3)c2)CC1	nt	nt	57*	nt	nt	nt
O=C(Cn1cc(C(=O)C(F)(F)F)c2ccccc21)N1CCOCC1	6	11	-10	48*	5	15
O=C(O)C(Cc1ccccc1)N1C(=O)/C(=C/c2ccccc2)SC1=S (configuration not stated)	39	13	-11	1	41	-1
NCc1ncc(-c2ccccc2)[nH]1	nt	nt	-14	nt	nt	nt
COC(=O)c1ccc(N2CCc3ccccc32)c([N+](=O)[O-])c1	9	7	52*	0	3	13
O=C(CCc1csc(NC(=O)c2ccco2)n1)Nc1ccc(F)c(Cl)c1	nt	nt	-16	nt	nt	nt
O=C(/C=C/c1cccc([N+](=O)[O-])c1)c1ccc([N+](=O)[O-])o1	nt	nt	-11	0	nt	nt
CCC(CC)C(=O)Nc1ccc2c(c1)CN(S(=O)(=O)c1ccccc1)CC2	nt	nt	1	nt	nt	nt
COc1ccc(C(CCN2CCN(c3ccccc3)CC2)c2c(OC)cc(OC)c3c(-c4ccccc4)cc(=O)oc23)cc1 (configuration not stated)	4	-7	-1	11	16	22
Cc1ccc(Sc2cc(C)nc(-c3ccccn3)n2)cc1	nt	nt	-8	145*	nt	23
Cc1ccc(OCCNc2cc(N3CCN(CCO)CC3)ccc2[N+](=O)[O-])cc1C	-5	-2	55*	-2	0	8
CCOC(=O)c1ccc(NC(=O)CCc2nc(-c3ccccc3Cl)no2)cc1	-4	9	-31	34*	0	-6
SMILES	Sa ugtP lethal	Mtb hypoxia inh	SSB-PriA inh	PfHsp40 rescue	RN4220 kill	VHR inh abs
CC=CC(=O)Nc1cccc(C2=NOC3(C2)CC(C(N)=O)N(C(=O)C2(C)CC2)C3)c1 (configuration not stated)	1	0	nt	nt	2	nt
CCCNC(=O)c1ccc2c(=O)c(O)c(-c3cccc(Br)c3)[nH]c2c1	3	5	-21	182*	8	19
CCC1SC(=N/N=C/c2ccco2)N(Cc2ccc(F)cc2)C1=O (configuration not stated)	nt	nt	i	nt	nt	nt
COCC(=O)NNC(=O)c1cccn(Cc2ccc(F)cc2)c1=O	nt	nt	-13	nt	nt	nt
CC(C)(C)C1CCC(=NNc2ccc(S(N)(=O)=O)cc2[N+](=O)[O-])CC1 (configuration not stated)	9	0	45*	-1	-2	7
CC(=O)OCC1=C(C(=O)O)N2C(=O)C(NC(=O)c3ccc(COc4ccc(Cl)cc4)o3)C2SC1 (configuration not stated)	100*	11	-6	2	99*	-6
Cc1cc(C(=O)N(CCCN2CCOCC2)c2nc3c(C)ccc(C)c3s2)on1	nt	nt	-8	nt	nt	nt
C(=NN1CCN(Cc2ccccc2)CC1)c1cccnc1	8	11	-19	nt	6	nt
